In PubChem BioAssay AID463173 (ICCB-Longwood Screening Facility, Harvard Medical School, 2010):
The campaign covered roughly 52,000 compounds. About 4,300 (8.3%) were called active. The sample as a whole holds a higher share of actives than the screen did. Unmarked numbers belong to inactive results. Cut-off read from the data, not from the text of the source: active = survival mostly below about 52% (no sharp cut-off); inactive = mostly above about 56%.

Each compound was assayed on DeltatarO mutant (assay: growth inhibition of S. aureus wild type versus tarO mutant, primary screen, teichoic acid synthesis inhibitors, RN4220, OD600 (AID 463173)). Conditions: OD600, 18 h, active compounds read low, screened at 18.75 µg/mL (by protocol).

Row | Structure (SMILES) | survival
1 | CCC(Oc1ccc(F)cc1)C(=O)Nc1cc(-c2ccc(C)cc2)no1 (centres undefined) | 54%
2 | CCCN(CCC)CCNC(=O)c1cc(-c2ccc(Br)s2)nc2ccccc12 | 68%
3 | Cc1cccc(N2CCN(C(=O)CCNS(=O)(=O)c3ccc4c(c3)CCN4C(=O)C3CC3)CC2)c1C | 73%
4 | COc1cccc(-c2noc(C3CCCN(S(=O)(=O)c4ccccc4F)C3)n2)c1 (centres undefined) | 65%
5 | Cc1ccc2c(c1C)NC(=O)CC2c1ccc(Cl)cc1Cl (centres undefined) | 4% (active)
6 | COc1ccc(N(CC(=O)NCCc2ccccc2)S(=O)(=O)c2ccccc2)c(OC)c1 | 57%
7 | COc1ccc(OC)c(NC(=O)Cc2coc3ccc(C(C)C)cc23)c1 | 73%
8 | O=C(Nc1nccs1)c1ccc(-c2ccc(Cl)cc2)o1 | 35% (active)
9 | COc1ccc2cc(C(=O)NCc3ccc4c(c3)CCN4C(=O)c3ccccc3)[nH]c2c1 | -1% (active)
10 | CC1CCCCN1C(=O)CSc1nnc2c3ccccc3n(CC(=O)O)c2n1 (centres undefined) | 97%
11 | Cc1ccc(Cn2c(CO)cnc2SCc2ccc(F)cc2)cc1 | 109%
12 | CC1=C(C(=O)Nc2ccc(Cl)cc2)C(c2ccccc2C)n2ncc(C(=O)Nc3ccc(C)cc3)c2N1 (centres undefined) | 54%
13 | COc1ccc(CC(=O)NC2CCN(CC(=O)c3ccc(F)cc3)CC2)cc1OC | 108%
14 | Cc1cccc(NC(=O)c2sc(-n3nc(C)c(CCC(C)C)c3C)nc2C)c1 | 53%
15 | CC(C)c1ccc(OCC(=O)Nc2ccc(S(=O)(=O)Nc3ncccn3)cc2)cc1 | 75%
16 | Cc1ccc(-c2nc(C)c(CCNS(=O)(=O)c3ccccc3F)s2)cc1 | 76%
17 | NC(=O)c1cc(S(=O)(=O)NCC2CCC(C(=O)Nc3cccc(Cl)c3)CC2)cs1 (centres undefined) | 76%
18 | N#Cc1nc(COc2ccccc2Cl)oc1NCCc1ccccc1 | 48%
19 | COc1ccc(N2C(=O)CC(N3CCCCC3C)C2=O)cc1 (centres undefined) | 106%
20 | Cc1ccc(N2CC(NC(=O)Cc3cccs3)CC2=O)cc1 (centres undefined) | 8% (active)
21 | O=C(CCn1cnc2onc(-c3ccc(F)cc3)c2c1=O)N1CCN(c2ccccc2F)CC1 | -4% (active)
22 | Cc1c(C(=O)O)oc2c1-c1nn(Cc3ccc(Cl)cc3)cc1CC2 | 89%

Row | Structure (SMILES) | survival
23 | CCOc1ccc(CNC(=O)C(C)n2ncn3cccc3c2=O)cc1 (centres undefined) | 69%
24 | Cc1ccc(S(=O)(=O)c2nc(-c3cccs3)oc2SC(C)c2ccccc2)cc1 (centres undefined) | 55%
25 | COc1ccc(CNC(=O)CCS(=O)(=O)c2ccc3c(c2)CC(C)N3C(=O)C2CC2)cc1 (centres undefined) | 95%
26 | COc1cc(NC(=O)CCn2cnc3ccccc3c2=O)cc(OC)c1 | 122%
27 | COC(=O)c1cccc(CN2C(=O)SC(Nc3ccc(Br)cc3)C2=O)c1 (centres undefined) | 23% (active)
28 | CCC(C)NC(=O)c1sc2nc(C)c(C(=O)Nc3ccc(C)cc3C)c(-c3ccc(NC(C)=O)cc3)c2c1N (centres undefined) | 88%
29 | CC(=O)N1CCc2c(sc3c2c(=O)n(-c2ccccc2Cl)c(=O)n3Cc2cccc(C)c2)C1 | 74%
30 | Cc1ccc2ncc(C(=O)c3ccc(C)c(C)c3)c(S(=O)(=O)c3ccccc3)c2c1 | 70%
31 | Cc1nc2cc(C(F)(F)F)ccc2n1C1CCN(CC(=O)N2CCCC2)CC1 | 109%
32 | O=C(COc1ccccc1F)Nc1nnc(S(=O)(=O)N2CCCCCC2)s1 | 51% (active)
33 | CCCCC(CC)CNC(=O)C1CCC(CNS(=O)(=O)c2cccc3nsnc23)CC1 (centres undefined) | 65%
34 | Cc1ccc(C(=O)N2CC(=O)Nc3ccc(Br)cc3C2c2ccc(F)cc2)cc1C (centres undefined) | 66%
35 | COC(=O)c1sc(-c2ccccc2)cc1NC(=O)Nc1ccccc1Cl | 43%
36 | O=C(Nc1ccc(F)cc1)c1oc2ccccc2c1NC(=O)C1CCCCC1 | 11% (active)
37 | COc1ccc(-c2nc(S(=O)(=O)c3ccccc3)c(N3CCC(C)CC3)o2)cc1 | 74%
38 | O=C(Nc1cc(Cl)cc(Cl)c1)c1ccc(F)c(S(=O)(=O)N2CCCC2)c1 | 78%
39 | O=C(C1CCN(S(=O)(=O)c2ccc(Br)s2)CC1)N1CCN(c2cccc(Cl)c2)CC1 | 76%
40 | Cc1ccc(Cn2c(SCc3ccc(C(=O)N4CCCCCC4)cc3)nc3ccncc32)cc1 | 71%
41 | COc1ccc(OC)c(CCNC(=O)c2ccc3c(c2)c(C)c(C)n3Cc2ccccc2)c1 | 79%
42 | CC1=C(C(N)=O)C(c2cccc(C)c2)n2nc(-c3cccc(C)c3)nc2N1 (centres undefined) | 66%
43 | CCOC(=O)c1ccccc1NC(=O)Nc1cc2c(cc1N1CCCC1)n(C)c(=O)n2C | 108%
44 | CCCCN(CC)c1ncnc2c1sc1nc(N3CCOCC3)c3c(c12)CCCC3 | 35% (active)
